Calls of active or inactive are those of the source.
What was measured:
[1] = optical density shifts of acrAB sulA E. coli – strain DRC41, OD650, 48 h, E. coli filamentation inducer project, primary screen (AID 1152); conditions: higher = more signal, called active from +8 up or from −8 down;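 also: E. coli MC1000 strain DRC41 lacking acrAB efflux pump and sulA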
[2] = probe aLefty1 binding on compound microarray – biochemical, small-molecule microarray, 635/667 nm fluorescence, primary screen (AID 1153); conditions: higher = more signal;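 also: score merges spot fluorescence with signal-to-noise ratio from the scanned slide images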
[3] = plasmodial surface anion channel blockers, osmotic lysis – cell-based, P. falciparum Indochina, OD700, 1 h, primary screen (AID 1154); conditions: P. falciparum Indochina infected RBC osmotic lysis, higher = more signal, called active from +8 up or from −8 down
[4] = plasmodial surface anion channel blockers, osmotic lysis – cell-based, P. falciparum Indochina, OD700, 2 h, primary screen (AID 1155);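 also: lysis reports solute entry through the parasite surface anion channel PSAC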; conditions: P. falciparum Indochina infected erythrocytes, higher = more signal, called active from +8 up or from −8 down
[5] = changes in parasitized red cell lysis, either direction – P. falciparum Indochina, OD700, 3 h, PSAC antagonist project, primary screen (AID 1156); conditions: P. falciparum-infected erythrocytes, osmotic lysis, higher = more signal, called active from +8 up or from −8 down
[6] = plasmodial surface anion channel blockers, osmotic lysis – cell-based, P. falciparum Indochina, OD700, 18 h, primary screen (AID 1157); conditions: P. falciparum Indochina infected erythrocytes, osmotic lysis OD700, 18 h; higher = more signal, called active from +8 up or from −8 down
[7] = S6 kinase pathway phospho-S6 level changes – cell-based, A549, cytoblot, luminescence, serum-stimulated, primary screen (AID 1158); conditions: 5 h, higher = more signal;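 also: serum-stimulated A549 lung adenocarcinoma cells; signal is phosphorylated S6 detected by cytoblot immunostaining with HRP secondary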
[8] = target: NADPH oxidase 2 (Homo sapiens) (UniProt P04839); assay: compounds shifting NOX2 Amplex Red fluorescence – cell-based, HEK293-NOX2, PMA-stimulated, NOX inhibitor project, primary screen (AID 1159); conditions: 45 min, higher = more signal, called active from +8 up or from −8 down; also: test concentration not given here
NADPH oxidase 2 (Homo sapiens), sequence (P04839 whole entry, looked up): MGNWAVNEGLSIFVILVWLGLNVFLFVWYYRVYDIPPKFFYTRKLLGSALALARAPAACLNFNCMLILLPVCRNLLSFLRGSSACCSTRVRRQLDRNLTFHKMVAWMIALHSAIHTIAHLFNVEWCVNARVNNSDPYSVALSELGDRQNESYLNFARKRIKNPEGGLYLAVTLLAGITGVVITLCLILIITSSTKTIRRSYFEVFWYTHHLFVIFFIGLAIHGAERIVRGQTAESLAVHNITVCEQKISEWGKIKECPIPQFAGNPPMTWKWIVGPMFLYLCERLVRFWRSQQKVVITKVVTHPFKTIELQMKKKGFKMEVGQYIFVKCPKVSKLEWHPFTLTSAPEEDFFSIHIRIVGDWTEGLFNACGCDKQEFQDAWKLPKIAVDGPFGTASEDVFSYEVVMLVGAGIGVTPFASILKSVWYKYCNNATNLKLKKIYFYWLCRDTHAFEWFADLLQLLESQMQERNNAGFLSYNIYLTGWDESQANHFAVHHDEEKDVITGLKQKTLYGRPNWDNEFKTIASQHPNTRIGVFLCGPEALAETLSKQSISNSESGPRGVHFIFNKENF

[9] = target: NADPH oxidase 4 (Homo sapiens) (UniProt Q9NPH5); assay: compounds shifting NOX4 Amplex Red fluorescence – cell-based, HEK293-NOX4, tetracycline-induced, NOX inhibitor project, primary screen (AID 1160); conditions: HEK293-NOX4, Amplex Red H2O2 fluorescence, 45 min; higher = more signal, called active from +8 up or from −8 down
NADPH oxidase 4 (Homo sapiens), sequence (Q9NPH5 whole entry, looked up): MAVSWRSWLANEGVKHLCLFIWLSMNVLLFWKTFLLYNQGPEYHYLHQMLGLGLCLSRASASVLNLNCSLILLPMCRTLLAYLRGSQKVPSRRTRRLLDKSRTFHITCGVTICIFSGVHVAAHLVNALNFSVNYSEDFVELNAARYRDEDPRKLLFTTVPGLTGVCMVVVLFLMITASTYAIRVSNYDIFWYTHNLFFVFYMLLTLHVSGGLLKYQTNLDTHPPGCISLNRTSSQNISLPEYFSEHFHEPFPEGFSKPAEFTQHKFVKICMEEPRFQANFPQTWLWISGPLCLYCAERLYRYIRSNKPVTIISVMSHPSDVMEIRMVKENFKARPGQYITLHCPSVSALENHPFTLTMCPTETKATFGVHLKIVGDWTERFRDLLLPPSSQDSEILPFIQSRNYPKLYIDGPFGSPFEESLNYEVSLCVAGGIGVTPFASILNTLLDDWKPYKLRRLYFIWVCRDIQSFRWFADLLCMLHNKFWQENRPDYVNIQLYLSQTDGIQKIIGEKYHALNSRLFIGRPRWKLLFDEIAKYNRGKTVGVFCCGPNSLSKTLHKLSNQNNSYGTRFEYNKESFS

[10] = target: NADPH oxidase 5 (Homo sapiens) (UniProt Q96PH1); assay: compounds shifting NOX5 Amplex Red fluorescence – cell-based, HEK293-NOX5, NOX inhibitor project, primary screen (AID 1161); conditions: HEK293-NOX5, ionomycin, 45 min, higher = more signal
NADPH oxidase 5 (Homo sapiens), sequence (Q96PH1 whole entry, looked up): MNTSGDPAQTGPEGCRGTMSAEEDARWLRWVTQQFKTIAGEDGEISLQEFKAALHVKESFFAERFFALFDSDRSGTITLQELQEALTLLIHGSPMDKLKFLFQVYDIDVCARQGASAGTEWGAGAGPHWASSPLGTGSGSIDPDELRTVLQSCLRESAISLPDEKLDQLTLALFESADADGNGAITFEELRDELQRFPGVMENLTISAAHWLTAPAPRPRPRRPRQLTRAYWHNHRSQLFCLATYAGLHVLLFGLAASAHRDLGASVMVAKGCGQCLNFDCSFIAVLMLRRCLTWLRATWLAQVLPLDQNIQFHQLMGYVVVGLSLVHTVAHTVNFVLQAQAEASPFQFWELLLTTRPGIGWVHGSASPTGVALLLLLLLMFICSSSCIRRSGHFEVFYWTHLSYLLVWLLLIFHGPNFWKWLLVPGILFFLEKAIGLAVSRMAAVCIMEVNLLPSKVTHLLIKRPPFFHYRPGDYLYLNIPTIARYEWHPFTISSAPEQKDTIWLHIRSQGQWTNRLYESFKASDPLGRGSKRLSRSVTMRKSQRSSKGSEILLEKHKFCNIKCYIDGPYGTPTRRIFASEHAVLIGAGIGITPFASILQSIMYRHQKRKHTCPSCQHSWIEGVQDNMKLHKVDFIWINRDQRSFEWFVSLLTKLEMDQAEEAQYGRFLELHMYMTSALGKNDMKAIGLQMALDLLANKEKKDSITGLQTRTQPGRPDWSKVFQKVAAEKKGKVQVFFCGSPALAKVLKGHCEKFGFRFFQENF

[11] = compound effects on lung adenocarcinoma cell viability – A549, calcein-AM fluorescence, 48 h, basal, profiling panel (AID 1162); conditions: higher = more signal; also: test concentration not given here
[12] = compound effects on differentiated 3T3-L1 adipocyte viability – cell-based, 3T3-L1 adipocytes, calcein-AM fluorescence, 48 h, basal, profiling panel (AID 1163); conditions: 3T3-L1 adipocytes viability, higher = more signal; also: test concentration not given here
[13] = compound effects on hepatocellular carcinoma cell viability – HepG2, calcein-AM fluorescence, 48 h, basal, profiling panel (AID 1164); conditions: higher = more signal; also: test concentration not given here
[14] = compound effects on multiple myeloma cell viability – MM1S, calcein-AM fluorescence, 48 h, basal, profiling panel (AID 1165); conditions: higher = more signal; also: test concentration not given here
[15] = calcein-AM signal in unstimulated myeloma cells – cell-based, calcein-AM fluorescence, 48 h, PK04 Diversity Set, profiling panel (AID 1166); conditions: RPMI8226 myeloma viability, higher = more signal;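 also: cells grown under basal conditions without added stimulus; test concentration not given here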
[16] = JC-1 mitochondrial signal, unstimulated HepG2 cells – cell-based, JC-1 fluorescence, 24 h, 100 nL compound, profiling panel (AID 1167); conditions: HepG2 mitochondrial potential, higher = more signal; also: test concentration not given here
[17] = JC-1 mitochondrial signal, unstimulated adipocytes – cell-based, JC-1 fluorescence, 3T3-L1 adipocytes, 24 h, 100 nL compound, profiling panel (AID 1168); conditions: JC-1 mitochondrial fluorescence, higher = more signal, called active from +8 up or from −8 down; also: test concentration not given here
[18] = JC-1 mitochondrial signal, unstimulated myeloma cells – cell-based, JC-1 fluorescence, RPMI8226, 24 h, 100 nL compound, profiling panel (AID 1169); conditions: JC-1 mitochondrial potential fluorescence, higher = more signal; also: test concentration not given here
[19] = JC-1 mitochondrial signal, unstimulated MM1S myeloma – cell-based, JC-1 fluorescence, 24 h, 100 nL compound, profiling panel (AID 1170); conditions: MM1S mitochondrial potential, higher = more signal; also: test concentration not given here
[20] = resazurin metabolic signal in A549 cells – cell-based, resazurin fluorescence, 24 h, PK04 Diversity Set, profiling panel (AID 1171); conditions: A549 viability, higher = more signal, called active from +8 up or from −8 down; also: test concentration not given here

Structure (SMILES)	z-score [1]	composite z-score [2]	z-score [3]	z-score [4]	z-score [5]	z-score [6]	z-score [7]	z-score [8]	z-score [9]	z-score [10]	z-score [11]	z-score [12]	z-score [13]	z-score [14]	z-score [15]	z-score [16]	z-score [17]	z-score [18]	z-score [19]	z-score [20]
Cc1ccc(S[C@]2(C(=O)NCC(C)C)CC(=O)N(Cc3ccccc3Cl)[C@@H]2c2ccc(CO)cc2)cc1	-0.132 (inactive)	-0.188	1.14 (inactive)	0.61 (inactive)	-0.23 (inactive)	0.0839 (inactive)	0.534	-1.85 (inactive)	0.717 (inactive)	-0.393	1.63	0.114	-0.45	-0.226	0.845	-0.595	-0.254 (inactive)	-0.492	0.767	-0.0989 (inactive)
CCOC(=O)[C@H]1C[C@H]2O[C@@]23C[C@H]1C(=O)N1CCCC1[C@@H]3O[Si](C)(C)C(C)(C)C (stereo not given in full)	-0.954 (inactive)	-0.0573	1.35 (inactive)	0.23 (inactive)	0.183 (inactive)	0.158 (inactive)	-0.67	1.05 (inactive)	0.302 (inactive)	-1.7	-0.486	0.729	-0.154	-0.337	-0.5	-0.625	-0.166 (inactive)	-0.366	0.193	-0.456 (inactive)
C=CCNC(=O)[C@@H]1[C@H]2C(=O)O[C@H](c3ccccc3)[C@H](c3ccccc3)N2[C@H](c2ccccc2OCCO)[C@@]12C(=O)Nc1ccc(C#CC3=CCCCC3)cc12	1.51 (inactive)	0.454	1.78 (inactive)	-0.144 (inactive)	-0.458 (inactive)	0.0442 (inactive)	2.36	0.646 (inactive)	-1.35 (inactive)	-4.4	-1.77	1.98	-2.85	-3.09	-3.42	-1.79	2.32 (inactive)	-0.853	-1.17	-1.49 (inactive)
Cc1ccc(S[C@]2(C(=O)NC3CC3)CC(=O)N(Cc3ccccc3)[C@@H]2c2ccc(CO)cc2)cc1	-0.485 (inactive)	0.106	1.28 (inactive)	0.216 (inactive)	-0.552 (inactive)	-0.331 (inactive)	0.0262	-0.106 (inactive)	1.09 (inactive)	0.997	1.29	-0.119	-0.12	-0.0947	0.181	-0.439	-0.199 (inactive)	1.07	-0.452	0.846 (inactive)
COc1ccc(C#Cc2ccc3c(c2)[C@]2(C(=O)N3)[C@H](c3ccc(O)cc3)N3[C@H](c4ccccc4)[C@H](c4ccccc4)OC(=O)[C@H]3[C@@H]2C(=O)N2CCCCCCC2)cc1	0.777 (inactive)	2.53	-0.212 (inactive)	-0.763 (inactive)	-0.272 (inactive)	-1.29 (inactive)	2.87	0.723 (inactive)	-0.00989 (inactive)	0.855	0.334	1.01	0.629	-0.0384	-0.208	0.269	3.48 (inactive)	-0.538	0.366	-0.531 (inactive)
C=C(COC)C(=O)CC[C@@H](OC(=O)c1cccnc1)c1ccc(CO)o1	0.272 (inactive)	-0.0536	1.47 (inactive)	0.145 (inactive)	0.0755 (inactive)	0.038 (inactive)	-0.0125	1.59 (inactive)	0.304 (inactive)	0.21	0.408	-0.615	0.0726	-0.193	-0.205	-0.178	-0.294 (inactive)	0.0598	0.627	0.709 (inactive)
COC(=O)[C@@]1(Cc2ccccc2)[C@H]2c3cc(C(=O)N4CCCC4)n(C)c3C[C@H]2CN1C(=O)c1ccccc1	-0.308 (inactive)	0.321	1.54 (inactive)	-0.0273 (inactive)	0.835 (inactive)	0.396 (inactive)	-0.0948	-0.153 (inactive)	-0.653 (inactive)	-1.45	-1.14	0.167	-1.24	0.143	-0.284	0.533	-0.469 (inactive)	-0.0143	-0.827	-0.526 (inactive)
CCOC(=O)C[C@H]1[C@H](OC(=O)Cc2ccc3c(c2)OCO3)[C@@H](NC(=O)C2CCCCC2)c2cc(OCCCO)ccc2N1C(=O)Cc1ccc(OC)cc1	2.31 (inactive)	0.405	5.77 (inactive)	-0.54 (inactive)	-1.21 (inactive)	-0.911 (inactive)	1.97	-0.00495 (inactive)	1.07 (inactive)	0.297	0.746	0.433	1.08	0.747	0.664	2.39	0.0143 (inactive)	-0.0561	-0.784	-0.247 (inactive)
CC(C)c1ccc(NN2C(C(O)c3cccc(O)c3)C=CC3C(=O)N(c4ccccc4)C(=O)C32)cc1 (stereo not given)	-0.833 (inactive)	0.0523	8.05 (active)	1.14 (inactive)	1.5 (inactive)	1.64 (inactive)	-0.83	-2.01 (inactive)	-5.51 (inactive)	-4.13	-1.09	-0.35	-0.753	-0.26	-0.237	-1.85	-0.948 (inactive)	-0.554	-0.749	0.403 (inactive)
CC1=C2[C@@H](CCc3ccccc3)OB(O)C[C@@H]2n2c(=O)n(-c3ccccc3)c(=O)n2C1	-0.616 (inactive)	-0.347	1.57 (inactive)	0.323 (inactive)	-0.318 (inactive)	-0.31 (inactive)	0.417	-0.416 (inactive)	-1.61 (inactive)	-0.939	0.328	-0.448	-0.335	0.271	-1.14	-2.01	0.553 (inactive)	0.146	-0.126	-0.699 (inactive)
CC=CC(O)C1C=CC2C(=O)N(c3ccccc3)C(=O)C2N1Nc1ccc(C(C)C)cc1 (stereo not given)	-1.63 (inactive)	0.424	20.2 (active)	7.4 (inactive)	1.39 (inactive)	1.68 (inactive)	-0.521	-0.68 (inactive)	-3.67 (inactive)	-4.2	0.0409	0.146	0.645	-0.0872	-0.849	-1.09	-1.32 (inactive)	-0.467	-1.08	-1.65 (inactive)
COCCOC(=O)N1C(=O)[C@@]2(c3cc(C#CC4=CCCCC4)ccc31)[C@H](C(=O)NC[C@H](O)c1ccccc1)[C@H]1C(=O)O[C@H](c3ccccc3)[C@H](c3ccccc3)N1[C@@H]2c1ccc(O)cc1	1.8 (inactive)	0.265	0.602 (inactive)	0.793 (inactive)	0.0873 (inactive)	0.554 (inactive)	-0.176	1.2 (inactive)	0.349 (inactive)	1.22	-0.144	1.3	-0.34	-2.81	-3.45	-2.71	1.35 (inactive)	-0.657	0.0116	-1.09 (inactive)
COCCOC(=O)N1C(=O)[C@@]2(c3cc(C#CCC(C(=O)OC)C(=O)OC)ccc31)[C@H](C(=O)N1CCCCCCC1)[C@H]1C(=O)O[C@H](c3ccccc3)[C@H](c3ccccc3)N1[C@@H]2c1ccc(OCCO)cc1	0.917 (inactive)	2.5	17.1 (active)	4.27 (inactive)	0.791 (inactive)	1.14 (inactive)	-0.0447	0.327 (inactive)	0.43 (inactive)	0.547	0.855	1.27	1.19	-0.38	0.185	0.322	-5 (inactive)	-0.812	-1.41	1.33 (inactive)
COC(=O)c1c(CC[C@@H](CO)NC(=O)N[C@@H](Cc2ccccc2)Cn2cc(C3(O)CCCCC3)nn2)oc(C(C)=O)c1C(=O)OC	1.27 (inactive)	0.101	2.27 (inactive)	0.566 (inactive)	0.999 (inactive)	0.312 (inactive)	1.93	-5.26 (inactive)	-2.18 (inactive)	-4.82	0.548	2.01	-0.889	0.513	-1.69	0.384	0.349 (inactive)	-0.614	-0.403	0.215 (inactive)
O=C1O[C@H](c2ccccc2)[C@H](c2ccccc2)N2[C@H]1[C@@H](C(=O)O)[C@]1(C(=O)Nc3ccc(C#CC4=CCCCC4)cc31)[C@H]2c1ccc(OCCO)cc1	-0.915 (inactive)	0.167	0.381 (inactive)	-0.97 (inactive)	-9.89 (active)	-0.969 (inactive)	0.333	1.19 (inactive)	-0.768 (inactive)	1.37	0.199	-0.774	0.122	-2.72	-4.06	-4.3	-3.28 (inactive)	-0.949	-1.53	0.729 (inactive)
O=C1C[C@]2(c3ccc([N+](=O)[O-])cc3)C(=O)N(CC(F)(F)F)c3cc(CO)ccc3[C@H]2N1CC12CC3CC(CC(C3)C1)C2	0.458 (inactive)	-0.629	0.56 (inactive)	-0.365 (inactive)	0.12 (inactive)	0.255 (inactive)	0.229	-0.347 (inactive)	0.375 (inactive)	0.0968	0.831	-0.425	0.655	0.489	0.0342	0.91	-1.2 (inactive)	0.308	-0.964	-0.399 (inactive)
O=C(O)[C@H]1C[C@H]2C(=O)NCC(=O)N2[C@H]1c1ccc(O)cc1	1.55 (inactive)	-0.0171	2.81 (inactive)	0.898 (inactive)	-2.6 (inactive)	0.276 (inactive)	0.586	-1.99 (inactive)	-1.12 (inactive)	-0.575	1.14	0.108	0.752	-2.55	-0.593	2.37	-0.262 (inactive)	-0.629	-1.43	0.672 (inactive)
